This note sets out measurements from PubChem BioAssay (EPA / NIEHS).

In test [1] the target is Hepatocyte nuclear factor 3-beta (Homo sapiens) (UniProt Q9Y261). The test can be described thus: ATG_FoxA2_CIS: Attagene CIS-FACTORIAL HepG2 Assay for human Forkhead box A2 (FOXA2) (AID 2282942; active means hit-call score of the fitted dose curve at least 0.9, where 1 is the maximum; inactive means score below 0.9). The conditions noted are these: HepG2 cis-reporter transcription factor activity, 24 h; actives raise or lower the signal. In short, it runs like this:
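Endogenous transcription factor activity was read in HepG2 cells carrying transiently transfected cis-promoter reporter units. After 24 h dosing, reporter mRNA was quantified by RT-PCR and capillary electrophoresis, and values fitted bidirectionally versus DMSO.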

A short description of test [2]: ATG_PBREM_CIS: Attagene CIS-FACTORIAL HepG2 Assay for human Phenobarbital-responsive Enhancer Module (PBREM) (AID 2282955; active means hit-call score of the fitted dose curve at least 0.9, where 1 is the maximum; inactive means score below 0.9). The following applies: HepG2 PBREM cis-reporter, Attagene multiplexed transcription; actives raise or lower the signal. In short, it runs like this: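 Fluorescence of labelled reporter cDNA fragments, resolved by capillary electrophoresis, gives mRNA induction in transfected HepG2 cells treated for 24 h; DMSO serves as negative control and baseline.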

Test [3] is described as follows: ATG_RORE_CIS: Attagene CIS-FACTORIAL HepG2 Assay for human RAR-related Orphan Receptor Element (RORE) (AID 2282959; active means hit-call score of the fitted dose curve at least 0.9, where 1 is the maximum; inactive means score below 0.9). The following applies: HepG2 Attagene cis-factorial RORE reporter, mRNA; actives raise or lower the signal. The gist of the method:
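Cells were HepG2 carrying transfected cis-regulated reporter constructs, dosed for 24 hours. Total RNA was reverse-transcribed and reporter cDNA amplified, fluorescently labeled and sized by capillary electrophoresis. Activity was fitted bidirectionally relative to DMSO.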

The target of test [4] is Hepatocyte nuclear factor 4-alpha (Homo sapiens) (UniProt P41235). Briefly: ATG_HNF4a_TRANS: Attagene TRANS-FACTORIAL HepG2 Assay for human Hepatocyte Nuclear Factor 4 alpha (HNF4a) (AID 2282982). The following applies: HepG2 HNF4a transactivation reporter, mRNA readout. The gist of the method: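 Transient MRTU transfection of HepG2, 24 h dosing. Readout: reporter mRNA via RT-PCR + capillary electrophoresis, fluorescence; activity fit upward relative to DMSO control.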
Sequence of Hepatocyte nuclear factor 4-alpha (Homo sapiens) (P41235 whole entry, looked up): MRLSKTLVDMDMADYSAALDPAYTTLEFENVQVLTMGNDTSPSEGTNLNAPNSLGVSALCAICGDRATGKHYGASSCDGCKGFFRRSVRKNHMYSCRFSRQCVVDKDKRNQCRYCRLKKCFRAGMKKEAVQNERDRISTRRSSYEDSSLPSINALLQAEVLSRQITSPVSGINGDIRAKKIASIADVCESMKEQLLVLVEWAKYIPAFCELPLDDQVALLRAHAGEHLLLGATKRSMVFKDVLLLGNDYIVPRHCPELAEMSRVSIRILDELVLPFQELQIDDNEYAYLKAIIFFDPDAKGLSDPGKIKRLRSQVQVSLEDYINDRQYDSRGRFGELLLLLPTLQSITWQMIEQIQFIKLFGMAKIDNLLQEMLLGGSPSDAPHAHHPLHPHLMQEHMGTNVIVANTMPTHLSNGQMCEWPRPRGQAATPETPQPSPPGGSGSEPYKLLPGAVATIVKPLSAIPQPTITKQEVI

A short description of test [5]: ATG_M_32_TRANS: Attagene TRANS-FACTORIAL HepG2 Assay for M32 Transcription Factor (Internal Marker) (AID 2282984).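 Further: transcript level of a background control reporter unit measured by RT-PCR and capillary electrophoresis.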 The conditions noted are these: HepG2 Attagene TRANS M32 internal marker reporter. The gist of the method: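 Read-out: fluorescent reporter cDNA fragments resolved by capillary electrophoresis after RT-PCR of total RNA. Transfected HepG2 cells were exposed to chemical for 24 h. Activity scored in the positive direction relative to DMSO.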

Test [6] can be described thus: ATG_NF_kB_CIS: Attagene CIS-FACTORIAL HepG2 Assay for human Nuclear Factor Kappa B (NF-kB) (AID 2282991; active means hit-call score of the fitted dose curve at least 0.9, where 1 is the maximum; inactive means score below 0.9). The conditions noted are these: HepG2 Attagene cis-factorial NF-kB reporter mRNA; actives raise or lower the signal. In short, it runs like this:
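Endogenous transcription factor activity in HepG2 was captured via cis-regulated reporter constructs; after 24 h dosing, reporter mRNA was reverse-transcribed, amplified, fluorescently labelled and sized by capillary electrophoresis, with activity fitted bidirectionally relative to DMSO.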

Test [7] concerns the target human Retinoid X Receptor beta (RXRb), RXRB (gene 6257) (UniProt P28702). The test can be described thus: ATG_RXRb_TRANS: Attagene TRANS-FACTORIAL HepG2 Assay for human Retinoid X Receptor beta (RXRb) (AID 2283013). In short, it runs like this:
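After a 24 h incubation with test chemical, transfected HepG2 cells carrying NR-Gal4 fusions and GAL4-UAS reporter transcription units yield RNA whose reporter cDNA is FAM-labelled, HpaI-cut and sized by capillary electrophoresis; increases over DMSO are scored.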

Test [8] in a line: TOX21_p53_BLA_p2_viability: Viability Assessment in the Tox21 HCT-116 p53 Agonism Beta-lactamase Assay, Phase 2 (AID 2283591).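 Further: compound exposure lasted 16 h at 37 °C; actives lower the ATP signal meaning cytotoxicity.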 The gist of the method:
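HCT116 p53-bla cells, 4000/well, dosed after 5 h plating (217-fold dilution of DMSO stocks) and incubated 16 h at 37C. Viability taken as cellular ATP by CellTiter-Glo luminescence after 30 min RT; signal loss marks cytotoxicity.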

In test [9] the target is Cellular tumor antigen p53 (Homo sapiens) (UniProt P04637). The test can be described thus: TOX21_p53_BLA_p2_ratio: Tox21 HCT-116 p53 Agonism Beta-lactamase Assay, Ratio, Phase 2 (AID 2283592). The gist of the method: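 DMSO-normalized, positive-direction endpoint derived from the 460 nm/530 nm FRET ratio in HCT116 p53 beta-lactamase reporter cells exposed 16 h at 37C and loaded with CCF4-AM for 2 h.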
Sequence of Cellular tumor antigen p53 (Homo sapiens) (P04637 whole entry, looked up): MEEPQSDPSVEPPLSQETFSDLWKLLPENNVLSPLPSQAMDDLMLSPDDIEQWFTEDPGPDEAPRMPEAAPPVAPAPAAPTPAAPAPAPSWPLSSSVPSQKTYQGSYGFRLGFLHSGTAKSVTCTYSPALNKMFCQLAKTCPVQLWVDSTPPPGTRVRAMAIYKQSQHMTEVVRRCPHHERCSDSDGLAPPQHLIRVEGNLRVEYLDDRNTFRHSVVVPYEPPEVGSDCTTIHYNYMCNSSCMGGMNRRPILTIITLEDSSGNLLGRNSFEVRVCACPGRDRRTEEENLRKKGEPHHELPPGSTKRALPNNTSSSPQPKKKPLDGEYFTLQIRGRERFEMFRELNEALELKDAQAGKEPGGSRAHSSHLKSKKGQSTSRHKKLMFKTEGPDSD

The nature of test [10]: TOX21_p53_BLA_p3_viability: Viability Assessment in the Tox21 HCT-116 p53 Agonism Beta-lactamase Assay, Phase 3 (AID 2283593).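 Further: cells exposed to compound for 16 h before reading.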 In short, it runs like this: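 HCT116 cells, 4000/well, dosed 5 h after plating by pin transfer (217-fold dilution from DMSO stock) and incubated 16 h at 37C, 5% CO2. Viability read as ATP luminescence with CellTiter-Glo after 30 min at room temperature.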

For test [11], the target named is Cellular tumor antigen p53 (Homo sapiens) (UniProt P04637). The test can be described thus: TOX21_p53_BLA_p3_ratio: Tox21 HCT-116 p53 Agonism Beta-lactamase Assay, Ratio, Phase 3 (AID 2283596). The gist of the method: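 Cells were seeded at 4000/well, rested 5 h at 37C, then dosed with DMSO compound solutions (217-fold dilution) for 16 h. CCF4-AM substrate was loaded for 2 h at room temperature, and the 460/530 nm emission ratio was fitted for gain of signal versus DMSO.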

The target is the same in test [12]. The test can be described thus: TOX21_p53_BLA_p5_ratio: Tox21 HCT-116 p53 Agonism Beta-lactamase Assay, Ratio, Phase 5 (AID 2283599). The gist of the method:
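HCT-116 p53-bla cells (4000/well) plated 5 h, dosed with compound (217-fold DMSO dilution) for 16 h at 37 C; CCF4-AM substrate 2 h at room temperature. Activity is the 460/530 nm emission ratio (405 nm excitation), fitted in gain-of-signal direction versus DMSO.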

Test [13] can be described thus: TOX21_p53_BLA_p5_viability: Viability Assessment in the Tox21 HCT-116 p53 Agonism Beta-lactamase Assay, Phase 5 (AID 2283600). The gist of the method:
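Here cell health was gauged by ATP levels in wells holding 4000 cells, each treated 16 h with DMSO-delivered compounds at 217-fold dilution; reduced luminescence marked toxicity.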

The target of test [14] is Cellular tumor antigen p53 (Homo sapiens) (UniProt P04637). Briefly: TOX21_p53_BLA_p4_ratio: Tox21 HCT-116 p53 Agonism Beta-lactamase Assay, Ratio, Phase 4 (AID 2283601). In short, it runs like this: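 HCT-116 p53 beta-lactamase reporter cells (4000/well) preincubated 5 h, then compound (217-fold dilution of DMSO stock) for 16 h at 37C. CCF4-AM substrate added 2 h at room temperature; 460/530 nm emission ratio fitted upward versus DMSO.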

The nature of test [15]: ATG_SREBP_CIS: Attagene CIS-FACTORIAL HepG2 Assay for human Sterol Regulatory Element Binding (SREBP) (AID 2282962; active means hit-call score of the fitted dose curve at least 0.9, where 1 is the maximum; inactive means score below 0.9). The following applies: HepG2 Attagene cis-factorial SREBP reporter, mRNA; actives raise or lower the signal. In short, it runs like this: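 Readout: fluorescent reporter-transcript peaks resolved by capillary electrophoresis after RT-PCR. Cells were human HepG2 carrying transfected cis-promoter reporter constructs, dosed for 24 h. Gain or loss of signal was fitted against DMSO controls.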

The nature of test [16]: ATG_NFI_CIS: Attagene CIS-FACTORIAL HepG2 Assay for human Nuclear Factor I (NFI) (AID 2282989; active means hit-call score of the fitted dose curve at least 0.9, where 1 is the maximum; inactive means score below 0.9). The conditions noted are these: HepG2 cis-regulatory reporter, NFI response element transcription; actives raise or lower the signal. The gist of the method:
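Reporter transcripts were measured by RT-PCR with fluorescent primer extension and capillary electrophoresis 24 h post-treatment. HepG2 cells carried transiently transfected cis-regulated reporter constructs reporting endogenous factor activity; gain or loss fitted against DMSO baseline.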

Test [17] addresses Retinoic acid receptor alpha (Homo sapiens) (UniProt P10276). Briefly: ATG_DR5_RAR_CIS: Attagene CIS-FACTORIAL HepG2 Assay for human Retinoic Acid Receptor Alpha (RARE), DR5 submotif (AID 2282934; active means hit-call score of the fitted dose curve at least 0.9, where 1 is the maximum; inactive means score below 0.9). The following applies: HepG2 Attagene cis-factorial RARE DR5 reporter, mRNA; actives raise or lower the signal. The gist of the method: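 Read-out: DR5-driven reporter transcript measured by RT-PCR, 6-FAM primer extension, HpaI digest and capillary electrophoresis. Human HepG2 liver cells carry transiently transfected cis-element reporter constructs; dosing lasts 24 h. Gain or loss of signal fitted against DMSO baseline.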

A short description of test [18]: ATG_FoxO_CIS: Attagene CIS-FACTORIAL HepG2 Assay for human Forkhead box O (FoxO) (AID 2282943; active means hit-call score of the fitted dose curve at least 0.9, where 1 is the maximum; inactive means score below 0.9). The following applies: HepG2 Attagene cis-reporter, FoxO element, mRNA; actives raise or lower the signal. In short, it runs like this:
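Read-out: fluorescence of 6-FAM-labelled reporter cDNA fragments resolved by capillary electrophoresis. Transiently transfected HepG2 cells were dosed for 24 h; activity fitted in both directions relative to DMSO controls.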

The target of test [19] is human Peroxisome Proliferator-activated Receptor alpha (PPARa), PPARA (gene 5465) (UniProt Q07869). The test can be described thus: ATG_PPARa_TRANS: Attagene TRANS-FACTORIAL HepG2 Assay for human Peroxisome Proliferator-activated Receptor alpha (PPARa) (AID 2283001). In short, it runs like this:
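Transient HepG2 transfection, GAL4-UAS reporters, NR-Gal4 chimeras; 24 h compound exposure. Readout: reporter transcripts by RT-PCR, 6-FAM primer extension, HpaI digest, capillary electrophoresis. Positive direction vs DMSO baseline.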

Test [20] is described as follows: ATG_GRE_CIS: Attagene CIS-FACTORIAL HepG2 Assay for human Glucocorticoid Response Elements (GRE) (AID 2282947; active means hit-call score of the fitted dose curve at least 0.9, where 1 is the maximum; inactive means score below 0.9). The following applies: HepG2 GRE cis-reporter, Attagene multiplex mRNA; actives raise or lower the signal. In short, it runs like this:
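Read-out: fluorescent reporter-transcript fragments separated by capillary electrophoresis after RT-PCR. Transiently transfected HepG2 cells carrying cis-element-driven reporter units were dosed for 24 h; gain or loss of signal fitted against DMSO control.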

Records with an inconclusive call do not appear. Calls of active or inactive are those of the source. How the source made its calls, unless noted: active means hit-call score of the fitted dose curve at least 0.9, where 1 is the maximum; inconclusive means response in the unintended direction; inactive means score below 0.9.

Sequence of human Peroxisome Proliferator-activated Receptor alpha (PPARa), PPARA (gene 5465) (Q07869 whole entry, looked up, the tested form may be a part): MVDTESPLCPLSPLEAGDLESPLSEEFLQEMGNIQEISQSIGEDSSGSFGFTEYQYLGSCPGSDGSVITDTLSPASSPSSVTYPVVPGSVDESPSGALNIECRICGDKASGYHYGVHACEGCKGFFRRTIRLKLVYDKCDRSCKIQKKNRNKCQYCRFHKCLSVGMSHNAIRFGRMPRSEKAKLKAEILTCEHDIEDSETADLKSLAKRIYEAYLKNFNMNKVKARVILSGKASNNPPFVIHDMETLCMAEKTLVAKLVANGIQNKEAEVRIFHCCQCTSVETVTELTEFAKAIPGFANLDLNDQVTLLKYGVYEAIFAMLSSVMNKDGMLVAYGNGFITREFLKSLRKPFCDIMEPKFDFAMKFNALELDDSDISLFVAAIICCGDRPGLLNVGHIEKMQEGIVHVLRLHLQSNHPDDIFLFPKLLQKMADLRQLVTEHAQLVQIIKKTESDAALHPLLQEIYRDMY
Sequence of human Retinoid X Receptor beta (RXRb), RXRB (gene 6257) (P28702 whole entry, looked up, the tested form may be a part): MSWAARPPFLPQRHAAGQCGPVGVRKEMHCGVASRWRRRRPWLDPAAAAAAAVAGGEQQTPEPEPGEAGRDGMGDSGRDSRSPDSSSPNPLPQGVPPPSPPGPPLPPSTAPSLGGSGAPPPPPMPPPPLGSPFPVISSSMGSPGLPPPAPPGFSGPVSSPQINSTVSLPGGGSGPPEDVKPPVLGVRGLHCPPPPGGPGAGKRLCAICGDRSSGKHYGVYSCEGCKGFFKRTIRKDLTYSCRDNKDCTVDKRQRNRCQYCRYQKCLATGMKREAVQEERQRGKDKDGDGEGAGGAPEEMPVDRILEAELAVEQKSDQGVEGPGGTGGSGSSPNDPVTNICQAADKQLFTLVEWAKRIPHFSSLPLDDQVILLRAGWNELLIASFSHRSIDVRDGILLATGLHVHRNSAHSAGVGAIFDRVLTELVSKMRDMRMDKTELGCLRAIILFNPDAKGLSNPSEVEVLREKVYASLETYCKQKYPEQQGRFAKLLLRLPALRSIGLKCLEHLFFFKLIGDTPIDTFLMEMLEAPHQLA
Sequence of Retinoic acid receptor alpha (Homo sapiens) (P10276 whole entry, looked up): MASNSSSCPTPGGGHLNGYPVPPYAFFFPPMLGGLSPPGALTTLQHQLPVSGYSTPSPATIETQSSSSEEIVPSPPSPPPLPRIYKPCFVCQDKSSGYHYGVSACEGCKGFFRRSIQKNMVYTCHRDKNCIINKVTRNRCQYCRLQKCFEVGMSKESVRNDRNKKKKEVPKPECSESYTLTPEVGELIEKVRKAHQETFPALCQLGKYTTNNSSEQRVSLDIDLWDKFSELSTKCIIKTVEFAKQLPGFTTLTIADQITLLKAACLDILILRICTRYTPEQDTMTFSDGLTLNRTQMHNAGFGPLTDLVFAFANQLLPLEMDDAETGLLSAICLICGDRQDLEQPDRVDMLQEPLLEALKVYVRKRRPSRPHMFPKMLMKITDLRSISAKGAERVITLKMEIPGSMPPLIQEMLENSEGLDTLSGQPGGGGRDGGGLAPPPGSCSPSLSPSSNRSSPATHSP
Sequence of Hepatocyte nuclear factor 3-beta (Homo sapiens) (Q9Y261 whole entry, looked up): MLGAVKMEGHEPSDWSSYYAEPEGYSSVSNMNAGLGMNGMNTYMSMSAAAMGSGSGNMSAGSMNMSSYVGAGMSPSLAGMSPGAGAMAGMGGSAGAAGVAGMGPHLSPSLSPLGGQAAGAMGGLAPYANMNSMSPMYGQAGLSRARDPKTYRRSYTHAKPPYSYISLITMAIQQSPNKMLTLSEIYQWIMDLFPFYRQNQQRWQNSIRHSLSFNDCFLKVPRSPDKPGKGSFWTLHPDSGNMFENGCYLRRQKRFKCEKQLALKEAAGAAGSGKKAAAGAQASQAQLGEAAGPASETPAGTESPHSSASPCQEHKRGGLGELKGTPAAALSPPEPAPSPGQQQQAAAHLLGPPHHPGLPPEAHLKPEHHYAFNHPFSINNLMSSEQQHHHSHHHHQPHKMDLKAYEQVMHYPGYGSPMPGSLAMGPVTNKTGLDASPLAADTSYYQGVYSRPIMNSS

`CN(C)c1ccc(C(c2ccccc2)c2ccc(N(C)C)cc2)cc1`: the compound was called inactive in test [1], in [2], in test [3], in test [4], in test [5] and in test [6]. Further, the call in test [7], in test [8], in [9], in test [10], in test [11] and in [12] was inactive. Moreover, the result in test [13] and in [14] was inactive.

Regarding `CCCCn1cc[n+](C)c1`, the compound was called inactive in test [15], in test [4], in [16] and in test [7].

As to `CCCCCCC1CCC(=O)O1` (stereo unspecified), the result in test [17], in [1], in test [18], in test [2], in test [15] and in [4] was inactive. For the same compound, the compound was called inactive in test [5], in test [19], in test [7], in [8], in [9] and in [11]. Besides, the outcome in test [12] was inactive.

Turning to `COC(=O)c1ccccc1`, the compound was called inactive in test [1], in test [3], in test [15], in test [4], in test [5] and in test [16]. The compound was classed as inactive in test [6], in [8], in test [9], in [10], in [11] and in test [12]. In addition, the compound was classed as inactive in [13] and in [14].

As usually defined, the AC50 is the midpoint of the concentration-response curve, whichever way the signal moves. Take `Nc1nnc(-c2ccc([N+](=O)[O-])o2)o1`: the call in [17], in test [1], in [18], in test [20], in test [2] and in test [4] was inactive. Moreover, the compound was called inactive in test [6], in [19], in [7], in test [8], in [10] and in [11]. The outcome in test [12] and in test [13] was inactive. For the same compound, in test [14], the AC50 is 70.1 µM (active).

For the compound `CN1CCCC1`, the outcome in test [17], in test [1], in test [18], in [2], in test [15] and in test [4] was inactive. For the same compound, the call in [5], in test [6], in test [19], in test [8], in test [9] and in test [10] was inactive. The result in [12] and in test [14] was inactive.

For the compound `O=C(O)c1cc(Cl)cc(Cl)c1O`, the call in [1], in test [18], in test [3], in [15], in test [4] and in [6] was inactive. Further, the call in test [19], in test [7], in [8], in test [9], in test [10] and in [11] was inactive. Moreover, the result in test [12], in [13] and in [14] was inactive.

For `OCCN(CCO)c1cccc(Cl)c1`, the result in [1], in test [18], in [2], in test [15], in test [4] and in test [6] was inactive. Also, the result in test [7], in test [8], in test [9], in test [11], in test [12] and in [14] was inactive.

Take `CN(C)CCC(c1ccc(Cl)cc1)c1ccccn1` (stereo unspecified): the compound was called inactive in [18], in test [20], in test [3], in [15], in test [5] and in test [16]. Moreover, the result in [6], in [8], in test [10], in [11] and in [13] was inactive.

As to `CCCOCCC`, the outcome in [17], in test [18], in test [20], in [2], in test [15] and in test [4] was inactive. Moreover, the compound was classed as inactive in test [6], in test [19], in test [7], in [8], in test [9] and in test [10]. Moreover, the result in [12] and in test [14] was inactive.
